An excerpt weighted towards active compounds, which were near 21% of everything screened.
ClpP mod – qHTS Assay for Activators of ClpP | Potency, µM (doses to about 57.5 µM), for inactives: top-dose activity change, negative = active | 340,000 tested, 1.9% active | purified B. subtilis ClpP, FRET peptide cleavage, 20 min | ATP-dependent Clp protease proteolytic subunit (Bacillus subtilis (strain 168)), P80244; active = well fitted falling curve with a large enough effect; inconclusive = small, poorly fitted or top-dose-only effect; inactive = no such curve, though single readings can be large or run the other way; also: potency is read from the fitted curve at half-maximal effect; the source files actives as falling curves though it sought activators and does not explain the sign; nearly all actives have a fitted effect of over 65% in size
Target sequence (P80244 whole entry, looked up): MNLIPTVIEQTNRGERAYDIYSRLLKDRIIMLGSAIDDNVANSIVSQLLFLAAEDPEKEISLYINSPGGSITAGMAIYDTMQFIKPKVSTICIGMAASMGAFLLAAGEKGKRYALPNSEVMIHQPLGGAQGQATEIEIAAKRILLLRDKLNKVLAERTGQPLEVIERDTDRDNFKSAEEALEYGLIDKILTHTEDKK
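FRET quenching reversal measured ClpP activation: 10 microg/mL B. subtilis ClpP at pH 8 with the FRET-FV decapeptide, read at 430 nm after 320 nm excitation. The 20-min minus 0-min signal was scaled between DMSO/no-enzyme wells and ADEP (5.8 microM final).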
TDP1 cell CPT – growth inhibition of DT40 Tdp1-/-;hTDP1 cells with camptothecin (screen for TDP1 inhibitors) | 420,000 tested, 12% active | chicken DT40 Tdp1-/-;hTDP1 cells + 20 nM CPT, ATP luminescence, 48 h | AID 686979 | Potency, µM (highest dose often 46.2 µM), for the others: at the highest dose activity change, negative = growth inhibition, actives largely listed as inhibitors; also: potency is read from the fitted curve at half-maximal effect; % is scaled to controls: 0 for no effect and ±100 for the full control effect; nearly all actives have a fitted effect of over 55% in size
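Cell growth measured by CellTiter-Glo luminescence after a minimum 48 h, 37 C compound exposure with 20 nM CPT in Tdp1-knockout DT40 cells stably expressing hTDP1, seeded 400/well; qHTS titration format.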
DRD3 antagonist – D3 dopamine receptor (human) antagonism; AID 652054; max response, negative = inhibition, %; 360,000 tested, 2.5% active; D3R cells, DiscoveRx beta-arrestin luminescence, antagonist mode; active compounds read low; P35462; in the data active = max response below about -50%; inconclusive = no clear call, values can overlap the other calls; also: % is scaled to controls: 0 for no effect and ±100 for the full control effect
Target sequence (P35462 whole entry, looked up): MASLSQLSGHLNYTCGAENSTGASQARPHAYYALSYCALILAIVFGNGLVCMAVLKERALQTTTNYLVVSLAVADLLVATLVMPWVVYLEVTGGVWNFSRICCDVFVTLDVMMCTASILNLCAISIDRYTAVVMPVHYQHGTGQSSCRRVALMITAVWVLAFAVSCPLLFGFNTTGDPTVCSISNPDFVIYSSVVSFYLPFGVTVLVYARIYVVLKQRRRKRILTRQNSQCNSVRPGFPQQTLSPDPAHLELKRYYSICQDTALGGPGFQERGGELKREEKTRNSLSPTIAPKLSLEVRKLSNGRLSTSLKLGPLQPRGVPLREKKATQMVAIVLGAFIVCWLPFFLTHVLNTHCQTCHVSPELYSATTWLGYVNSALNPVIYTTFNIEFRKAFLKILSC
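Cells plated overnight at 1500 cells/well, then exposed to library compounds with dopamine controls for 90 minutes at 37 degrees C. DiscoveRx reagent added for 30–60 minutes at room temperature; luminescence read, quantitative HTS format.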
DT40 TDP1 no CPT – qHTS for Inhibitors of human tyrosyl-DNA phosphodiesterase 1 (TDP1): qHTS in cells in absence of CPT. Potency, µM (doses to about 46.2 µM), without a hit: top-dose activity change, negative = growth inhibition, most hits filed as inhibitors. AID 686978, 2013. 420,000 tested, 15% active. DT40 Tdp1-/- hTDP1 cells, no CPT, ATP luminescence, 48 h; also: potency is read from the fitted curve at half-maximal effect; % is scaled to controls: 0 for no effect and ±100 for the full control effect; nearly all actives have a fitted effect of over 55% in size
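Camptothecin absent (DMSO only). Human TDP1-complemented DT40 knockout cells, 400 cells/well, 37 °C for minimum 48 hr; ATP measured via CellTiter-Glo, 30 min dark incubation, luminescence.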
IL1B secr inh – inflammasome signaling inhibition, IL-1 beta readout; THP-1 LPS/ATP IL-1B secretion, AlphaLISA, 16 h; active compounds read low; activity change, % at 57.5 µM; 360,000 tested, 4.7% active; AID 743279; in the data active = activity change below about -50%; inconclusive = mostly about -30% to -49%; also: % is scaled to controls: 0 for no effect and ±100 for the full control effect
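THP-1 cells pretreated 1 hr with compounds (up to 57.5 uM final), then stimulated with LPS (250 ng/mL final) plus ATP (1.25 mM final); secreted IL-1B measured by AlphaLISA after 16 hr, decreased signal indicating inhibition.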
D3 ag – agonists of human D3 dopamine receptor; D3R DiscoveRx beta-arrestin cells, luminescence, 90 min; P35462; 410,000 tested, 0.58% active; max activation, %; AID 652048; in the data active = max activation above about 30%; also: 0% is about no effect
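Agonist-mode cell screen: cells plated at 1500/well and incubated overnight at 37 °C, then exposed to library compounds for 90 min at 37 °C. Detection reagent was added for 30–60 min at room temperature, and luminescence was read.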
* = called active by the depositor; ? = inconclusive; · = no result shown; [ ] = dose if it differs, or a comment. Unless noted, calls follow the shape of the dose curve; as a rule, active = well fitted inhibition curve with a large enough effect; inconclusive = small, poorly fitted or top-dose-only effect; inactive = flat fitted curve, though single readings scatter.

SMILES	ClpP mod	TDP1 cell CPT	DRD3 antagonist	DT40 TDP1 no CPT	IL1B secr inh	D3 ag
C=C(C)COc1ccc2c(C)c(CC(=O)N3C[C@H]4C[C@@H](C3)c3cccc(=O)n3C4)c(=O)oc2c1	4%	-22%	-24	-24%	7	-7
COc1ccc(C(=O)N2CCC3(CC2)CN(CC(C)C)C3)cc1	·	6%	·	-7%	·	·
COC(=O)c1ccc(NC(=O)c2nc(S(=O)(=O)Cc3cccc(C)c3)ncc2Cl)cc1	·	0.58µM*	-53*	0.52µM*	-103*	-28
O=C(CCCN1C(=O)/C(=C/c2ccccc2Cl)SC1=S)NNC(=O)c1ccccc1Cl	10%	?	0	21µM*	19	-6
C#CCN(C[C@@H]1[C@@H](OC(=O)NCc2ccccc2F)[C@@H](OC(=O)NCc2ccccc2F)Cn2c(=O)n(CCCCCC)c(=O)n21)S(=O)(=O)c1ccc(C)cc1	-2%	?	9	12µM*	?	1
CCN1CCCC1CNC(=O)Cn1cc(C)c(=O)[nH]c1=O (configuration not stated)	-4%	-1%	-2	-1%	0	3
COC(=O)c1ccc(COC(=O)c2ccc(CO)cc2)o1	·	1%	11	3%	8	7
O=C(O)c1ccccc1NS(=O)(=O)c1cccc(-n2sc3ccccc3c2=O)c1	·	15µM*	-21	8.2µM*	-93*	-14
CC1CC(C)CN(C(=O)C(C)N2CCN(S(=O)(=O)c3ccc(C(F)(F)F)cc3)CC2)C1 (configuration not stated)	2%	?	8	?	-15	2
CCCCCC(=O)Nc1ccc(C(=O)CN2C(=O)NC3(CCCCCC3)C2=O)cc1	·	5.8µM*	?	3.7µM*	95	-1
CCOc1ccc(OCCC(=O)OCC(=O)Nc2cccc(S(=O)(=O)N3CCCCC3)c2)cc1	-4%	?	-4	?	17	2
Cc1cc(=O)n(CC(=O)Nc2ccc([N+](=O)[O-])cc2)c(-n2nc(C)cc2C)n1	4%	18µM*	·	21µM*	·	2
O=C(Nc1ccc(F)cc1)Nc1nnc(SCC(=O)N2CCCCC2)s1	0%	?	·	3.3µM*	·	-8
COc1ccc(NC(=O)Cn2c([N+](=O)[O-])cnc2C)c(OC)c1	-4%	-12%	-8	-27%	-4	0
Cc1cccc(OCC(=O)NC(=S)NNC(=O)c2ccncc2)c1	-3%	?	-15	?	-20	0
CCc1c(C)nc2ncnn2c1N1CCCC(C(=O)NCCc2ccccc2)C1 (configuration not stated)	0%	?	26	21µM*	9	7
CCN(C(=O)CSc1ncc(S(=O)(=O)c2ccc(C)c(Cl)c2)c(=O)[nH]1)c1cccc(C)c1	-9%	·	·	·	·	-5
O=[N+]([O-])c1cccc(S(=O)(=O)Nc2ccc(Cc3ccncc3)cc2)c1	-1%	?	-25	?	5	-8
Cc1ccc(NNC(=O)c2sccc2Cl)c(C)c1	-6%	?	·	?	·	·
COc1ccccc1N(C)S(=O)(=O)c1ccc(C(=O)N2CCCC(C(F)(F)F)C2)cc1 (configuration not stated)	·	?	-22	18µM*	12	-8
COc1ccccc1C(=O)NCCN1CCC(n2c(=O)[nH]c3ccccc32)CC1	0%	?	0	?	-6	-16
O=C(CCC(=O)Nc1nnc(C2CCCCC2)s1)Nc1ccccc1	0%	-1%	0	20%	13	0
O=C(NC(=S)N1CCN(c2ccc([N+](=O)[O-])cc2)CC1)c1ccccc1	·	?	-21	3.3µM*	8	0
CC(=O)Nc1ccccc1OCCCN1CCC(C(O)(c2ccccc2)c2ccccc2)CC1	2%	?	-70*	?	-3	-14
COc1ccccc1N1CCN(c2ncnc3onc(C)c23)CC1	-1%	?	·	15µM*	·	1
SMILES	ClpP mod	TDP1 cell CPT	DRD3 antagonist	DT40 TDP1 no CPT	IL1B secr inh	D3 ag
Cc1ccc(-n2c(C)nc3c(cnn3-c3ccc(F)cc3)c2=O)cc1	-1%	18µM*	1	15µM*	26	8
COc1ccccc1S(=O)(=O)Cc1ccc(C(=O)NCc2ccccc2)o1	0%	-29%	3	11%	3	8
CC(C)CCOc1ccc(Oc2nc(N(C)C)nc(N(C)C)n2)nn1	-3%	18µM*	·	?	·	11
Cc1ncc2c(c1CNC(=O)c1cncs1)CCN(C(=O)c1ccc(C(F)(F)F)cc1)C2	·	-15%[9.04 µM]	·	-14%	·	·
Cc1ccc(S(=O)(=O)CCC(=O)NCc2ccc(Cl)cc2)cc1	1%	3%	21	-14%	6	6
Cc1cccc(Nc2nc(N)c([N+](=O)[O-])c(NCCO)n2)c1	0%	?	-15	?	21	4
COc1ccc(CN(C)C(=O)CNC(=O)c2cccs2)c(OC)c1	-1%	9%	10	13%	4	4
CCOC(=O)c1cc(-c2cccnc2)nn1-c1ccccc1	·	17%	15	?	-98*	-2
O=C(CC1C(=O)NCCN1Cc1ccccc1)NCCC1=CCCCC1 (configuration not stated)	-2%	-11%	-17	-5%	8	4
CC1NC(C)(C)Cc2c1ccc1ccccc21 (configuration not stated)	2%	-3%	2	1%	-23	-12
COc1ccc(/C=C2/SC(=S)N(CCCC(=O)Nc3ccccc3C(=O)O)C2=O)cc1	·	2%	11	-3%	20	6
Cc1cccc(NC(=O)CN2CCN(CC(=O)Nc3ccc(-c4ccccc4)cc3)CC2)c1C	·	?	-8	?	-10	-9
COc1ccc(C(CCN2CCOCC2)c2c(OC)cc(OC)c3c(C)cc(=O)oc23)cc1 (configuration not stated)	-21%	23µM*	?	18µM*	6	-45

High-throughput results deposited in PubChem BioAssay by National Center for Advancing Translational Sciences (NCATS).
